Drawing on PubChem BioAssay (Tox21), this text covers Potency for 24 compounds.

Assay [1] can be described thus: qHTS assay to identify small molecule antagonists of the estrogen related receptor (ERR) signaling pathway from Tox21 library - cell viability counter screen (AID 1224834). Further: nearly all actives have a fitted effect of over 30% in size. The method in brief: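 After 17.5 h of compound exposure at 37 C, ERR cells are incubated with CellTiter-Fluor for 30 min and fluorescence intensity serves as the viability measure.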
In assay [2] the target is Luciferin 4-monooxygenase (Photinus pyralis) (UniProt P08659). The assay is described as follows: qHTS assay to identify small molecule inhibitors of firefly luciferase (AID 1224835). Further: nearly all actives have a fitted effect of over 25% in size. The method in brief: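 Biochemical qHTS: compounds run as interplate titrations against purified firefly enzyme, with D-luciferin and ATP each at its KM concentration. Light output recorded by CCD imaging.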
A general note: qHTS replaces the single test concentration by a dilution series.

Assay [3] is described as follows: qHTS assay to identify small molecule agonists of the constitutive androstane receptor (CAR) signaling pathway - cell viability counter screen (AID 1224836). Further: nearly all actives have a fitted effect of over 45% in size. The method in brief: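 Fluorescence from CellTiter-Fluor indicates live cells after 23 h exposure. The human hepatoma line expresses hCAR and a CYP2B6-2.2kb reporter. Incubation medium contains 0.75 uM PK11195 (final).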

Assay [4] in a line: qHTS assay to identify small molecule antagonists of the constitutive androstane receptor (CAR) signaling pathway - cell viability counter screen (AID 1224837). Further: nearly all actives have a fitted effect of over 45% in size. The method in brief:
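Counter screen run in HepG2-CYP2B6-hCAR cells: 4 hr settle, compound titration (15 concentrations) with 50 nM CITCO, 23 hr at 37 C/5% CO2, CellTiter-Fluor fluorescence.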

Assay [5] addresses Nuclear receptor subfamily 1 group I member 3 (Homo sapiens) (UniProt Q14994). Put plainly: qHTS assay to identify small molecule antagonists of the constitutive androstane receptor (CAR) signaling pathway (AID 1224838).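 Further: HepG2 cells stably expressing hCAR with CYP2B6 luciferase reporter stimulated by CITCO; nearly all actives have a fitted effect of over 40% in size.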 A digest of the protocol: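 Cell line: HepG2 double-stable for hCAR and CYP2B6-2.2kb reporter. Agonist: CITCO, 50 nM final. Compounds: 15 concentrations, 24 h, 37 C. Detection: ONE-Glo luminescence.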

Assay [6] shares this target. Put plainly: qHTS assay to identify small molecule agonists of the constitutive androstane receptor (CAR) signaling pathway (AID 1224839). Further: nearly all actives have a fitted effect of over 15% in size. A digest of the protocol: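 Stable hCAR/CYP2B6-2.2kb HepG2 line in DMEM with 10% FBS; compounds (15 concentrations) and 0.75 uM PK11195 final, 24 h at 37 C/5% CO2, then ONE-Glo luminescence after 30 min.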
Assay [7] can be described thus: qHTS assay to identify small molecule antagonists of the estrogen related receptor signaling pathway with the pleiotropic PPARgamma coactivator (PGC) from Tox21 10K library - cell viability counter screen (AID 1224840; active means well fitted cell-killing curve with a large enough effect in the repeat runs, not every such curve was filed as active; further: nearly all actives have a fitted effect of over 40% in size). A digest of the protocol:
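Following seeding of 2,000 PGC/ERR cells/well and 6 hours' incubation, test compounds were delivered in DMSO. The plates then sat 17.5 hours at 37 C before a fluorogenic live-cell protease reagent (CellTiter-Fluor) was read after 30 min.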

Assay [8] is described as follows: qHTS assay to identify small molecule antagonists of the estrogen related receptor signaling pathway with the pleiotropic PPARgamma coactivator (PGC) from Tox21 10K library (AID 1224841; call rule not given here; further: actives are mostly falling curves and most rising ones were filed inactive; nearly all actives have a fitted effect of over 50% in size). A digest of the protocol: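 qHTS antagonist format: PGC/ERR cells, 2k/well, compound in DMSO by pin transfer after 6 h attachment, 18 h treatment at 37 C, One-Glo luminescence read at 30 min.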

Assay [9] can be described thus: qHTS assay to identify small molecule agonists of the estrogen related receptor signaling pathway with the pleiotropic PPARgamma coactivator (PGC) from Tox21 10K library (AID 1224842). Further: nearly all actives have a fitted effect of over 15% in size. A digest of the protocol:
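PGC/ERR reporter cell line, 2,000 cells per well, incubated 6 h at 37 C before 23 nL compound in DMSO was added. After 18 h at 37 C, One-Glo luminescence read following 30 min at room temperature.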

Assay [10] concerns the target Thyrotropin receptor (Homo sapiens) (UniProt P16473). The assay is described as follows: qHTS assay to identify small molecule agonists of the thyroid stimulating hormone receptor (TSHR) signaling pathway (AID 1224843; calls by dose curve; further: nearly all actives have a fitted effect of over 45% in size). The method in brief:
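Steps: seed 800 TSHR-HEK293 cells per well; add test compound and hold 30 min at ambient temperature; dispense cAMP-d2 then anti-cAMP cryptate; incubate 1 h at ambient; measure fluorescence intensity.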

SMILES strings stand for the structures. Several values for one entry are separate records, joined by “and”; a condition that tells them apart may be missing. Identical values can stand only once. Records with an inconclusive call do not appear. A structure can be active in one record and inactive in another. Activity calls are given as the source filed them. Unless noted, the call rests on the fitted dose curve; in most records, active means well fitted curve in the direction sought with a large enough effect in the repeat runs; inconclusive means weak or mixed curves; inactive means no such curve, though single readings can be large; an effect the other way counts as inactive or inconclusive.
Potency means the concentration at half of the fitted maximal effect.

Sequence of Nuclear receptor subfamily 1 group I member 3 (Homo sapiens) (Q14994 whole entry, looked up): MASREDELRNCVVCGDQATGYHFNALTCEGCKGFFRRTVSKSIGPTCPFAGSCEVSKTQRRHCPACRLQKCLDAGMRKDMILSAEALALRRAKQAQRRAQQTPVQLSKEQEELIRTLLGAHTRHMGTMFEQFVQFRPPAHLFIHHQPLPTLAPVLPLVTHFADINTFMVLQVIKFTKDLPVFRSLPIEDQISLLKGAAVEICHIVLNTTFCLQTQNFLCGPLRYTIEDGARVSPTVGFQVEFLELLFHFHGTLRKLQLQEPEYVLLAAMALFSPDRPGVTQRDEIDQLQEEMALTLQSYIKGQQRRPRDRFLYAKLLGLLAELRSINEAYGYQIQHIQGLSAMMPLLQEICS
Sequence of Luciferin 4-monooxygenase (Photinus pyralis) (P08659 whole entry, looked up): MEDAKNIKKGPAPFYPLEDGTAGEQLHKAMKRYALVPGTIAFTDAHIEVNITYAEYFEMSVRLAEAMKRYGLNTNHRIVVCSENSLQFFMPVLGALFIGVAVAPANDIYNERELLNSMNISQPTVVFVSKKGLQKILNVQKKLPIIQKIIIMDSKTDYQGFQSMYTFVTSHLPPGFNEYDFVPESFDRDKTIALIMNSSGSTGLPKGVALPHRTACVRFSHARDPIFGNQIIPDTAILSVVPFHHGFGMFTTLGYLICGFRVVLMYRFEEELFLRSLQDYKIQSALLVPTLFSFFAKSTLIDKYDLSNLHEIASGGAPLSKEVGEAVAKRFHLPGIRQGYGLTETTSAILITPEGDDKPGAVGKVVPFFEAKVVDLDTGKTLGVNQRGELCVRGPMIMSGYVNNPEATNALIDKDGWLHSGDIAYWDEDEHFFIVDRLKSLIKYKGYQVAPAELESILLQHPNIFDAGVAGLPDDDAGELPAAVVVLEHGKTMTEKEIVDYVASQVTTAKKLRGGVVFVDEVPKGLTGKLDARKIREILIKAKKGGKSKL
Sequence of Thyrotropin receptor (Homo sapiens) (P16473 whole entry, looked up): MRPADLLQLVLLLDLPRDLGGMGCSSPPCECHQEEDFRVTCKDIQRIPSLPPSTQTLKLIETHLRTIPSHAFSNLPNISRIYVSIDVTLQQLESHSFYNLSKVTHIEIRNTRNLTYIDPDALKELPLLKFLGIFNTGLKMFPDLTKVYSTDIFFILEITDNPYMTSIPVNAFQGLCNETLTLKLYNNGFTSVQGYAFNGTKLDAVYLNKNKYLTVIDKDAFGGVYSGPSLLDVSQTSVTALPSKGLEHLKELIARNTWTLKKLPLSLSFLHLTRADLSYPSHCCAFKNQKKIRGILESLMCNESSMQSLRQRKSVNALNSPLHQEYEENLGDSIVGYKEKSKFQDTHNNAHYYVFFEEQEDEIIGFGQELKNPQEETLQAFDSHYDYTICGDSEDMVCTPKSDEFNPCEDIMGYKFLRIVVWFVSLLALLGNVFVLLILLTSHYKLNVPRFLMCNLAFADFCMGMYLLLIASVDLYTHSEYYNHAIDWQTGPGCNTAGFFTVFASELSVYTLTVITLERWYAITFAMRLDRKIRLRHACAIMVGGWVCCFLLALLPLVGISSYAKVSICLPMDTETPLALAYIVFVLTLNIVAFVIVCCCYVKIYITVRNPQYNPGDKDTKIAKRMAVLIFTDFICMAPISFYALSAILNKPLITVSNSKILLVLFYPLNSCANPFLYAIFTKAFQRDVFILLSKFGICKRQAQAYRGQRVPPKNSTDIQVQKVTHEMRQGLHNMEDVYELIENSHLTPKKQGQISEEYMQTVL

On to `O=C(O)CCCCCCCCCCCBr`, for which the Potency entry in assay [1], in [3], in [4], in assay [5], in assay [6] and in assay [7] was “inactive” throughout. Further, the Potency result in assay [8] and in [9] was “inactive” throughout. In assay [2], the Potency is 56.6 µM (active).
Regarding `CC(=O)N/N=C/c1ccc([N+](=O)[O-])o1`, the Potency entry in assay [1], in assay [2], in assay [3], in assay [4], in [5] and in [6] was “inactive” each time. The Potency result in [7], in [8] and in [9] was “inactive” throughout.
For `Cc1ccc(OC(=O)c2ccccc2O)cc1`, the Potency result in assay [1], in assay [3], in assay [4], in assay [5], in [6] and in assay [7] was “inactive” throughout. The Potency entry in assay [8] is “inactive”. The Potency in [2] is 6.33 µM (active).
Consider `CC(CCC(=O)O)C(=O)O` (stereo not drawn), for which the Potency entry in assay [1], in [2], in [3], in assay [4], in assay [5] and in [6] was “inactive” each time. Besides, the Potency entry in assay [7], in assay [8], in assay [9] and in assay [10] was “inactive” in each case.
Turning to `C/C=C/C=C/C=O`, the Potency entry in assay [1], in [2], in assay [3], in [4], in assay [5] and in assay [6] was “inactive” in each case. Besides, the Potency entry in assay [7], in assay [8] and in [9] was “inactive” each time.
On to `C[C@]12CC[C@@H]3c4ccc(O)cc4CC[C@H]3[C@@H]1CC[C@@H]2OC(=O)CCC1CCCC1`, for which the Potency in [1] was 61.1 µM (active) and inactive; in assay [6], 15.4 µM (active); in assay [7], 61.1 µM (active) and inactive. In addition, the Potency result in [2], in assay [3], in [4], in assay [5], in [8] and in [9] was “inactive” each time. For the same compound, in assay [10], the Potency result is “inactive”.
Regarding `C[C@H]1C[C@H](O)c2ccsc2S1(=O)=O`, the Potency entry in assay [1], in assay [2], in assay [3], in assay [4], in assay [5] and in assay [6] was “inactive” throughout. For the same compound, the Potency result in assay [7], in assay [8], in [9] and in [10] was “inactive” each time.
Take `CCCCCCNC(=O)n1cc(F)c(=O)[nH]c1=O`: the Potency result in assay [1], in [2], in assay [3], in assay [4], in [6] and in assay [7] was “inactive” each time. In addition, the Potency entry in assay [8], in [9] and in assay [10] was “inactive” throughout. For the same compound, the Potency in [5] is 2.11 µM (active).
As to `CCCCN(CCN(CCCC)C(=O)N1CCOCC1)C(=O)N1CCOCC1`, the Potency entry in [1], in assay [2], in [3], in [4], in assay [5] and in [6] was “inactive” throughout. Further, the Potency entry in assay [7] was “inactive”.
For the compound `C[C@@]12CCC[C@H]1[C@@H]1CC[C@H]3C[C@@H](O)CC[C@]3(C)[C@H]1CC2`, the Potency result in assay [1], in assay [2], in assay [3], in [4], in assay [5] and in assay [6] was “inactive” each time. For the same compound, the Potency entry in [7], in [8], in [9] and in assay [10] was “inactive” each time.
As to `COc1ccc(OC(=O)N(CC(=O)O)Cc2ccc(OCCc3nc(-c4ccccc4)oc3C)cc2)cc1`, the Potency result in assay [1], in [2], in assay [3], in assay [4], in assay [5] and in assay [6] was “inactive” each time. Also, the Potency entry in [7], in assay [8], in assay [9] and in assay [10] was “inactive” in each case.
Regarding `Cc1ccccc1N=C(N)Nc1ccccc1C`, the Potency result in assay [1], in assay [2], in assay [3], in assay [4], in assay [5] and in assay [6] was “inactive” each time. The Potency result in assay [7], in assay [8], in assay [9] and in [10] was “inactive” throughout.
In the case of `O=c1cc(-c2ccccc2)oc2ccc3ccccc3c12`, the Potency result in assay [1], in assay [3], in assay [4], in assay [5], in assay [7] and in assay [8] was “inactive” each time. The Potency is 0.0356 µM (active) in assay [2], 4.86 µM (active) in assay [6] and 0.243 µM (active) in [9].
Regarding `O=C1c2ccccc2C(=O)C1c1ccc(Br)cc1`, the Potency result in assay [1], in assay [3], in assay [4], in assay [5], in assay [7] and in [8] was “inactive” in each case. Besides, the Potency entry in assay [10] is “inactive”. For the same compound, the figures for the Potency in [2], in assay [6] and in assay [9] were 3.47 µM (active), 29.8 µM (active) and 13.3 µM (active), respectively.
For `O=C1NCCN1CCO`, the Potency entry in assay [1], in [2], in assay [3], in [4], in assay [5] and in assay [6] was “inactive” throughout. Also, in assay [7], the Potency result is “inactive”.
Consider `CCCCC(CC)CN` (stereo not drawn), for which the Potency entry in assay [1], in assay [2], in assay [3], in assay [4], in assay [5] and in assay [6] was “inactive” throughout. The Potency entry in assay [7], in assay [8], in [9] and in [10] was “inactive” in each case.
Turning to `O=c1[nH]ncc2ccccc12`, the Potency entry in [1], in [2], in assay [3], in assay [4], in assay [5] and in [6] was “inactive” throughout. Moreover, the Potency entry in assay [7] and in assay [10] was “inactive” throughout.
Take `CC1(C)O[C@@H]2C[C@H]3[C@@H]4C[C@H](F)C5=CC(=O)C=C[C@]5(C)[C@H]4[C@@H](O)C[C@]3(C)[C@]2(C(=O)CO)O1`: the Potency result in [1], in assay [2], in assay [3], in assay [4], in assay [5] and in assay [6] was “inactive” each time. Besides, the Potency result in assay [7] and in assay [10] was “inactive” each time.
Turning to `CCOC(=O)c1ccc(OCCN2C[C@H](O)[C@@H](O)[C@H](O)[C@H]2CO)cc1`, the Potency result in assay [1], in [2], in assay [3], in [4], in assay [5] and in assay [6] was “inactive” throughout. The Potency result in assay [7] and in assay [10] was “inactive” throughout.
As for `Cc1ccco1`, the Potency entry in assay [1], in assay [2], in [3], in assay [4], in assay [5] and in assay [6] was “inactive” each time. In addition, the Potency entry in assay [7] and in assay [10] was “inactive” in each case.
For `C[C@@H]1CC(=O)NN=C1c1ccc(NN=C(C#N)C#N)cc1`, the Potency in assay [1] was 18.8 µM (active) and 13.3 µM (active); in [2] it was 5.49 µM (active) and 9.77 µM (active); in assay [3], 11.9 µM (active); in assay [4], 11.9 µM (active); in assay [5] it was 21.1 µM (active); in assay [7], 26.6 µM (active) and 23.7 µM (active). Moreover, the Potency was 4.73 µM (active) in [8] and 0.841 µM (active) in [10]. Also, the Potency entry in assay [6] and in assay [9] was “inactive” each time.
Regarding `CCC(C)(C)OC`, the Potency result in [1], in assay [2], in assay [3], in assay [4], in assay [5] and in [6] was “inactive” throughout. In addition, the Potency entry in assay [7], in assay [8], in [9] and in [10] was “inactive” in each case.
As to `C=C1C[C@@]23CC[C@H]4[C@@](C)(CCC[C@@]4(C)C(=O)O[C@@H]4O[C@H](CO)[C@@H](O)[C@H](O)[C@H]4O)[C@@H]2CC[C@]1(O[C@@H]1O[C@H](CO)[C@@H](O)[C@H](O[C@@H]2O[C@H](CO)[C@@H](O)[C@H](O)[C@H]2O)[C@H]1O[C@@H]1O[C@H](CO)[C@@H](O)[C@H](O)[C@H]1O)C3`, the Potency result in assay [1], in assay [2], in assay [3], in assay [4], in [5] and in assay [6] was “inactive” throughout. Moreover, the Potency result in assay [7], in assay [8], in [9] and in [10] was “inactive” in each case.
Consider `Cc1ccc(C(C)(C)O)cc1`, for which the Potency entry in assay [1], in [2], in [3], in [4], in assay [5] and in assay [6] was “inactive” in each case. The Potency result in assay [7] and in [10] was “inactive” throughout.
